Positions count from the first letter of the chain named.
Key:
Test in all cases: protein-binding microarray (PBM); PBM: ~300 nM protein, 6 mM HEPES pH 7.8, 80 mM KCl, 0.5 mM EDTA, 0.5 mM EGTA, 6% glycerol, 35 ng/ul poly-dIdC, 1% milk, 1 h, room temperature; Ap Aiptasia and Nv Nematostella (sea anemones) / Co Capsaspora / Aq Amphimedon (sponge) / Dm Drosophila / Hu human; RHD is the Rel homology domain; high values mean tight binding
Conditions in all cases: dsDNA, one strand shown
GST-Dm-Relish = biological target: T1, GST-Dm-Relish (Drosophila melanogaster, UniProt Q94527 99-473)
T1 sequence: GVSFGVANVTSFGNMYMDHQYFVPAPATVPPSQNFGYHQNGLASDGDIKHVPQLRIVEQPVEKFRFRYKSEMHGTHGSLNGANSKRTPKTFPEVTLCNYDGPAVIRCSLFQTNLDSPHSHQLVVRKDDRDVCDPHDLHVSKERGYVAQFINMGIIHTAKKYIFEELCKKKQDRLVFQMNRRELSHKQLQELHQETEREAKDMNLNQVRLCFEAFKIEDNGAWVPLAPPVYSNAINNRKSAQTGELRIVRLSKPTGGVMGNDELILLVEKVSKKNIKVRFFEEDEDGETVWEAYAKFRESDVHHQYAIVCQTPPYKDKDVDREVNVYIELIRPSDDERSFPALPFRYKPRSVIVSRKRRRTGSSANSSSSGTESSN

GST-Aq-NF-kB = biological target: T2, GST-Aq-NF-kB (Amphimedon queenslandica, UniProt A9Y5G7 2-389)
T2 sequence: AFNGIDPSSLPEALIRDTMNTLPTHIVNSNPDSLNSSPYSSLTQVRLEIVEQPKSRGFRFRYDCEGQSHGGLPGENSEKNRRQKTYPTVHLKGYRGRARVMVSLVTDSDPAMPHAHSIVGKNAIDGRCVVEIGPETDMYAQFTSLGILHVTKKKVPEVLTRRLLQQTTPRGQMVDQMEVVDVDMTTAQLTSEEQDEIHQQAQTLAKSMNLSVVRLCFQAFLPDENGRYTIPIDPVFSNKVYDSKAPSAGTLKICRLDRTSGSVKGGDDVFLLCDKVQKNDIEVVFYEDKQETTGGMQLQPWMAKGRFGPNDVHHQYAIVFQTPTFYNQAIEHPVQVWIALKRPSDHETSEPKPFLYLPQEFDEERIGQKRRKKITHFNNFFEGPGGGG

GST-Hu-p50 = GST-Hu-p50 (Homo sapiens, UniProt P19838 7-356)
Chain of GST-Hu-p50 (P19838 7-356): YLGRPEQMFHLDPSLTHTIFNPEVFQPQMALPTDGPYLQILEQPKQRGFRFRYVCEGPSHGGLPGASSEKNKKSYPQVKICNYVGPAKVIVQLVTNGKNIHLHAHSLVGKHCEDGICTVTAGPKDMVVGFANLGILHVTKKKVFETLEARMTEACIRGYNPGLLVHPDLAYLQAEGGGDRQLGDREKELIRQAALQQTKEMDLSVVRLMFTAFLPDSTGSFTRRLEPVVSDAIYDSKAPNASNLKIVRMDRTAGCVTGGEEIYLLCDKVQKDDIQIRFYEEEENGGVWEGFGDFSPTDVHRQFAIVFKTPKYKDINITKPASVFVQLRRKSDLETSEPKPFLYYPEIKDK

GST-Ap-NF-kB RHD = biological target: T3, GST-Ap-NF-kB RHD (Exaiptasia pallida (Aiptasia), UniProt A0A913YAJ5 2-422)
T3 sequence: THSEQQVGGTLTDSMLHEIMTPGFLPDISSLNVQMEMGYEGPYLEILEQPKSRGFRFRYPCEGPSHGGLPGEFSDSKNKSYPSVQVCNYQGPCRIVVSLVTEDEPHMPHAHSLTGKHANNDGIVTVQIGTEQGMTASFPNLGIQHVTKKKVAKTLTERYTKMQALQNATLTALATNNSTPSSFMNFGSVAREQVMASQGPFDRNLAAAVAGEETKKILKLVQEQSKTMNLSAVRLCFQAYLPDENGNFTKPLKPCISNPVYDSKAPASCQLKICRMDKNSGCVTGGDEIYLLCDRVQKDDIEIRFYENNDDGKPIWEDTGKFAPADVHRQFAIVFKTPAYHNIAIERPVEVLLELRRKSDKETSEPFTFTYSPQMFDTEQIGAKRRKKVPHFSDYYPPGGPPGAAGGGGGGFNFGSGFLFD

[1] = biological target: T4, GST-Nv-NF-kB (Cys allele) (Nematostella vectensis, UniProt E5G601 2-411)
T4 sequence: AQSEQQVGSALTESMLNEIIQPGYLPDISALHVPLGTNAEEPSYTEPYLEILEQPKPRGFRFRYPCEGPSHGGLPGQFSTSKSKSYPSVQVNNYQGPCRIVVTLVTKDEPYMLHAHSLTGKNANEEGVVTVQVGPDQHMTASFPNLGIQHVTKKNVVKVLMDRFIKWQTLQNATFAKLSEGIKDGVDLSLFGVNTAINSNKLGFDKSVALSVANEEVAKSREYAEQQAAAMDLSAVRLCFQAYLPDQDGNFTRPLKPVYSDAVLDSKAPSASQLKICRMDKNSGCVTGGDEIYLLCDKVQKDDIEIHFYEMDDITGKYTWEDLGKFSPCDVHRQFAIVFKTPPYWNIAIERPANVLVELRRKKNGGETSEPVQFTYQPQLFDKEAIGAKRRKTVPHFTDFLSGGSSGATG

[2] = biological target: T5, GST-Nv-NF-kB (Ser allele) (Nematostella vectensis, UniProt A7UNT2 2-411)
T5 sequence: T4 sequence with Q21R, C66S, S207N, E215Q, V217A, E225K, A268E, D399E

GST-Co-NF-kB = biological target: T6, GST-Co-NF-kB (Capsaspora owczarzaki, UniProt F1ARL5 200-546)
T6 sequence: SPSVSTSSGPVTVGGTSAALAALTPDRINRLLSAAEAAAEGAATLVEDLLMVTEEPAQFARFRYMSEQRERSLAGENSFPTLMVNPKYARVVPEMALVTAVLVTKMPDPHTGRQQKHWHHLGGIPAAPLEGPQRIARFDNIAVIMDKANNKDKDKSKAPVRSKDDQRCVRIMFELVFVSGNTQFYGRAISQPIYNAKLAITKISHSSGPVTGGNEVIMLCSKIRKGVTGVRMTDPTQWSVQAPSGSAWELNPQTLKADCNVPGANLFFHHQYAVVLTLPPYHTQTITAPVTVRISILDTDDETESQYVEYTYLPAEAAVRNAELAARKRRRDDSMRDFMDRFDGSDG

Sequence | binding signal (GST-Dm-Relish) [z-score] | binding signal (GST-Aq-NF-kB) [z-score] | binding signal (GST-Hu-p50) [z-score] | binding signal (GST-Ap-NF-kB RHD) [z-score] | binding signal [1] [z-score] | binding signal [2] [z-score] | binding signal (GST-Co-NF-kB) [z-score]
CCGATTAACATCACAAAAAATCCTGATGTTAATCGGGTCTTGATTCGCTTGACGCTGCTG | 1.98 | 1.44 | 1.98 | – | – | – | –
CCGATTAACATCAAAAATTTCCATGATGTTAATCGGGTCTTGATTCGCTTGACGCTGCTG | 1.53 | 1.53 | 1.32 | – | – | – | –
CCGATTAACATCAGGCAGTTCCCTGATGTTAATCGGGTCTTGATTCGCTTGACGCTGCTG | – | 3.41 | – | 1.39 | 1.3 | 1.25 | –
CCGATTAACATCATTGTCCCTTCTGATGTTAATCGGGTCTTGATTCGCTTGACGCTGCTG | – | 2.67 | – | 2.23 | 4.09 | – | –
CCGATTAACATCAGGAAATTTACTGATGTTAATCGGGTCTTGATTCGCTTGACGCTGCTG | 1.36 | 1.54 | 1.51 | – | – | – | –
CCGATTAACATCAACGGGTCCCTTGATGTTAATCGGGTCTTGATTCGCTTGACGCTGCTG | – | 2.73 | – | 2.6 | 1.84 | – | –
CCGATTAACATCAGGGGCCGTAATGATGTTAATCGGGTCTTGATTCGCTTGACGCTGCTG | – | 2.32 | – | 1.66 | 1.75 | – | –
CCGATTAACATCAGAAAGTTTCCTGATGTTAATCGGGTCTTGATTCGCTTGACGCTGCTG | 1.85 | 1.06 | 1.69 | – | – | – | –
CCGATTAACATCAAAAATTCCAGTGATGTTAATCGGGTCTTGATTCGCTTGACGCTGCTG | 1.57 | 1.48 | 1.08 | – | – | – | 1.37
CCGATTAACATCACGGAATTTCCTGATGTTAATCGGGTCTTGATTCGCTTGACGCTGCTG | 1.89 | 4.83 | 1.38 | – | – | – | –
CCGATTAACATCAAAAAATTTCCTGATGTTAATCGGGTCTTGATTCGCTTGACGCTGCTG | 2.34 | 2.22 | 2.27 | – | – | 1.31 | –
CCGATTAACATCACAAAAATTCCTGATGTTAATCGGGTCTTGATTCGCTTGACGCTGCTG | 2.38 | 1.5 | 1.01 | – | – | – | –
CCGATTAACATCAAGAAAATTCCTGATGTTAATCGGGTCTTGATTCGCTTGACGCTGCTG | 1.53 | 1.97 | 1.07 | – | – | – | –
CCGATTAACATCAGGAACCTCCCTGATGTTAATCGGGTCTTGATTCGCTTGACGCTGCTG | – | 4.17 | – | 1.92 | 2.34 | – | –
CCGATTAACATCAGGACCGTCCCTGATGTTAATCGGGTCTTGATTCGCTTGACGCTGCTG | – | 6.42 | – | 4.25 | 3.73 | – | –
CCGATTAACATCAGGACACTCCCTGATGTTAATCGGGTCTTGATTCGCTTGACGCTGCTG | – | 5.35 | – | 1.81 | 2.51 | – | –

Sequence | binding signal (GST-Dm-Relish) [z-score] | binding signal (GST-Aq-NF-kB) [z-score] | binding signal (GST-Hu-p50) [z-score] | binding signal (GST-Ap-NF-kB RHD) [z-score] | binding signal [1] [z-score] | binding signal [2] [z-score] | binding signal (GST-Co-NF-kB) [z-score]
CCGATTAACATCAGGGGTCAGTATGATGTTAATCGGGTCTTGATTCGCTTGACGCTGCTG | – | 1.09 | – | 1.23 | – | – | –
CCGATTAACATCAAGCCTGTCCCTGATGTTAATCGGGTCTTGATTCGCTTGACGCTGCTG | – | 1.77 | – | 2.01 | 1.27 | – | –
CCGATTAACATCAGTCCCTAAGCTGATGTTAATCGGGTCTTGATTCGCTTGACGCTGCTG | – | 4.16 | – | 1.75 | 3.07 | – | –
CCGATTAACATCAAAATTCCGGGTGATGTTAATCGGGTCTTGATTCGCTTGACGCTGCTG | 1.53 | 1.67 | 1.74 | – | – | – | 1.33
CCGATTAACATCAAAAAATTTTCTGATGTTAATCGGGTCTTGATTCGCTTGACGCTGCTG | 2.72 | 1.49 | 2.15 | – | – | 1.98 | –
CCGATTAACATCAAAAAGTTTCCTGATGTTAATCGGGTCTTGATTCGCTTGACGCTGCTG | 2.43 | 1.68 | 1.42 | – | – | – | –
CCGATTAACATCAGGAGCTTCCCTGATGTTAATCGGGTCTTGATTCGCTTGACGCTGCTG | – | 3.47 | – | 1.1 | 1.03 | – | –
CCGATTAACATCAACCTTTCCCCTGATGTTAATCGGGTCTTGATTCGCTTGACGCTGCTG | 1.62 | 4.44 | – | 5.33 | 6.21 | 7.66 | 6.19
CCGATTAACATCACCTATTCCCCTGATGTTAATCGGGTCTTGATTCGCTTGACGCTGCTG | 2.23 | 4.27 | – | 5.73 | 5.93 | 7.28 | 5.72
CCGATTAACATCAGGGAATACACTGATGTTAATCGGGTCTTGATTCGCTTGACGCTGCTG | 2.61 | 3.68 | – | 2.66 | 2.43 | 2.21 | 2.5
CCGATTAACATCACCCCCACCCCTGATGTTAATCGGGTCTTGATTCGCTTGACGCTGCTG | 3.84 | 3.33 | – | 3.49 | 2.96 | 1.75 | 4.43
CCGATTAACATCAGCATGGGAAATGATGTTAATCGGGTCTTGATTCGCTTGACGCTGCTG | – | 1.67 | – | 1.97 | 2.72 | 2.33 | 1.93
CCGATTAACATCAAGAGTTCCCCTGATGTTAATCGGGTCTTGATTCGCTTGACGCTGCTG | 7.58 | 5.77 | – | 7.18 | 7.2 | 7.72 | 6.55
CCGATTAACATCAGCATTTTCCCTGATGTTAATCGGGTCTTGATTCGCTTGACGCTGCTG | – | 3.68 | – | 3.21 | 4.61 | 6.85 | 3.96
CCGATTAACATCAGGGGGGGGCATGATGTTAATCGGGTCTTGATTCGCTTGACGCTGCTG | 3.78 | 3.82 | – | 4.94 | 4.84 | 4.15 | 4.65

Reference: paper PMC5700166
